AC50 and outcome data for three molecules are collected here from PubChem BioAssay (EPA / NIEHS).

Read-out in test [1]: solute carrier (SLCO1B1), SLCO1B1 (gene 10599)
Description: LTEA_HepaRG_SLCO1B1: Life Technologies and Expression Analysis (LTEA) Assay for solute carrier (SLCO1B1) using HepaRG (AID 2283530). Particulars: mRNA level, 48 h; actives raise or lower the signal. Summed up:
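Differentiated human HepaRG cells, plated 48 h, switched to serum-free induction medium and exposed in duplicate for 48 h to 8 half-log concentrations (top 100 uM) in 0.5% DMSO. SLCO1B1 mRNA by TaqMan qRT-PCR, normalized to ACTB/GAPDH/POLR2A.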

Read-out in test [2]: sulfotransferase 2A1 (SULT2A1), SULT2A1 (gene 6822)
Description: LTEA_HepaRG_SULT2A1: Life Technologies and Expression Analysis (LTEA) Assay for sulfotransferase 2A1 (SULT2A1) using HepaRG (AID 2283531). Particulars: mRNA level, 48 h; actives raise or lower the signal. The method, boiled down:
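Differentiated human HepaRG cells in serum-free induction medium were exposed for 48 h to eight half-log concentrations (top 100 uM, 0.5% DMSO). SULT2A1 mRNA was measured by qRT-PCR, normalized to ACTB, GAPDH and POLR2A, and fitted bidirectionally against DMSO.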

Read-out in test [3]: Transforming Growth Factor (TGFA), TGFA (gene 7039)
Description: LTEA_HepaRG_TGFA: Life Technologies and Expression Analysis (LTEA) Assay for Transforming Growth Factor (TGFA) using HepaRG (AID 2283532). Conditions: mRNA level, 48 h; actives raise or lower the signal. The method, boiled down: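 Differentiated HepaRG cells exposed 48 hours in serum-free induction medium, 0.5% DMSO vehicle, 8-point half-log series from 100 uM, in duplicate. TGFA mRNA by TaqMan qRT-PCR, normalised to ACTB, GAPDH, POLR2A; bidirectional fit versus DMSO.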

Read-out in test [4]: Transforming Growth Factor (TGFB1), TGFB1 (gene 7040)
The test can be described thus: LTEA_HepaRG_TGFB1: Life Technologies and Expression Analysis (LTEA) Assay for Transforming Growth Factor (TGFB1) Transporter using HepaRG (AID 2283533). Particulars: mRNA level, 48 h; actives raise or lower the signal. The method, boiled down: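 Differentiated human HepaRG cells in serum-free induction medium were exposed in duplicate for 48 h to eight concentrations (top 100 uM, half-log steps, 0.5% DMSO). TGFB1 mRNA was quantified by qRT-PCR, normalized to ACTB, GAPDH, POLR2A, and fitted bidirectionally against DMSO.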

Read-out in the next test: TIMP1, TIMP1 (gene 7076)
The test can be described thus: LTEA_HepaRG_TIMP1: Life Technologies and Expression Analysis (LTEA) Assay for TIMP1 using HepaRG (AID 2283534). Particulars: mRNA level, 48 h; actives raise or lower the signal. Summed up: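 Differentiated human HepaRG cells in serum-free induction medium were exposed 48 h to chemicals (8 half-log concentrations, top 100 uM, 0.5% DMSO). TIMP1 mRNA was quantified by TaqMan qRT-PCR, normalized to ACTB/GAPDH/POLR2A; bidirectional fit versus DMSO.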

Read-out in test [5]: Tumor necrosis factor receptor 1 (TNFRSF1A), TNFRSF1A (gene 7132)
Description: LTEA_HepaRG_TNFRSF1A: Life Technologies and Expression Analysis (LTEA) Assay for Tumor necrosis factor receptor 1 (TNFRSF1A) using HepaRG (AID 2283535). Conditions: mRNA level, 48 h; actives raise or lower the signal. Summed up:
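Differentiated human HepaRG cells were exposed in duplicate for 48 h in serum-free induction medium to eight concentrations (top 100 uM, half-log steps, 0.5% DMSO). TNFRSF1A mRNA was quantified by qRT-PCR, normalized to ACTB, GAPDH and POLR2A, then fitted bidirectionally against DMSO.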

Read-out in test [6]: Thyroid Hormone Responsive (THRSP), THRSP (gene 7069)
The test can be described thus: LTEA_HepaRG_THRSP: Life Technologies and Expression Analysis (LTEA) Assay for Thyroid Hormone Responsive (THRSP) using HepaRG (AID 2283536). Particulars: mRNA level, 48 h; actives raise or lower the signal. Summed up: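 Differentiated HepaRG cells treated 48 h in serum-free induction medium with 8 half-log concentrations up to 100 uM (0.5% DMSO), duplicates. THRSP mRNA by TaqMan qRT-PCR normalised to ACTB, GAPDH, POLR2A; bidirectional fit versus DMSO.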

Read-out in test [7]: Cellular tumor antigen p53 (Homo sapiens) (UniProt P04637)
The test can be described thus: LTEA_HepaRG_TP53: Life Technologies and Expression Analysis (LTEA) Assay for Tumor Protein P53 (TP53) using HepaRG (AID 2283537). Particulars: mRNA level, 48 h; actives raise or lower the signal. The method, boiled down: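 Read-out is TP53 transcript level by microfluidic qRT-PCR, normalised to three housekeeping genes and fitted bidirectionally against DMSO. Human HepaRG cells received compounds for 48 h, highest concentration 100 uM.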

Read-out in test [8]: UDP glucuronosyltransferase (UGT1A1), UGT1A1 (gene 54658)
Description: LTEA_HepaRG_UGT1A1: Life Technologies and Expression Analysis (LTEA) Assay for UDP glucuronosyltransferase (UGT1A1) using HepaRG (AID 2283538). Particulars: mRNA level, 48 h; actives raise or lower the signal. The method, boiled down: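 HepaRG cells, 0.5% DMSO vehicle, 48 h exposure in serum-free induction medium to 8-point half-log series topping at 100 uM, in duplicate. UGT1A1 mRNA by Fluidigm qRT-PCR, normalized to ACTB/GAPDH/POLR2A; bidirectional fit versus DMSO.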

Read-out in test [9]: X-box binding protein 1 (XBP1), XBP1 (gene 7494)
Description: LTEA_HepaRG_XBP1: Life Technologies and Expression Analysis (LTEA) Assay for X-box binding protein 1 (XBP1) using HepaRG (AID 2283540). Particulars: mRNA level, 48 h; actives raise or lower the signal. Summed up:
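Differentiated human HepaRG cells in serum-free induction medium were exposed in duplicate for 48 h to eight half-log concentrations up to 100 uM in 0.5% DMSO. XBP1 mRNA was quantified by qRT-PCR, normalised to ACTB, GAPDH and POLR2A, with bidirectional fitting against DMSO.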

Test [10] is described as follows: LTEA_HepaRG_LDH_cytotoxicity: Cytotoxicity Assessment in the Life Technologies and Expression Analysis (LTEA) Assay (AID 2283563; active = hit-call score of the fitted dose curve at least 0.9, where 1 is the maximum;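 as to AC50: LDH activity released into spent culture medium as a marker of cell death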). The method, boiled down:
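Differentiated human HepaRG cells, plated 48 h beforehand, were switched to serum-free induction medium and exposed for 48 h to eight half-log concentrations (top 100 uM) in 0.5% DMSO. LDH was measured in spent medium; activity was fitted relative to DMSO vehicle.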

The nature of test [11]: ATG_XTT_Cytotoxicity: Cytotoxicity Assessment in the Attagene TRANS-FACTORIAL HepG2 Assay (AID 2283584; active = hit-call score of the fitted dose curve at least 0.9, where 1 is the maximum;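 as to AC50: cells exposed to compound for 24 h before reading; active means loss of viability signal versus DMSO baseline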). The method, boiled down: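 HepG2 human liver cells, transiently transfected with multiple GAL4-UAS reporter units, were dosed and read at 24 h by XTT as cell number. Loss of signal was fitted relative to DMSO negative control baseline.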
The target in test [12] is Cellular tumor antigen p53 (Homo sapiens) (UniProt P04637). The test can be described thus: TOX21_p53_BLA_p2_ratio: Tox21 HCT-116 p53 Agonism Beta-lactamase Assay, Ratio, Phase 2 (AID 2283592; active = hit-call score of the fitted dose curve at least 0.9, where 1 is the maximum). Summed up:
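HCT116 cells carrying a p53-responsive beta-lactamase reporter were plated, incubated 5 h at 37C, then dosed with compounds in DMSO (217-fold dilution) for 16 h. CCF4-AM substrate was added for 2 h at room temperature; the 460/530 nm emission ratio gave gain-of-signal activity relative to DMSO.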

A short description of test [13]: TOX21_p53_BLA_p3_viability: Viability Assessment in the Tox21 HCT-116 p53 Agonism Beta-lactamase Assay, Phase 3 (AID 2283593; active = hit-call score of the fitted dose curve at least 0.9, where 1 is the maximum;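 also: cells exposed to compound for 16 h before reading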). The method, boiled down:
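HCT116 cells, 4000/well, dosed 5 h after plating by pin transfer (217-fold dilution from DMSO stock) and incubated 16 h at 37C, 5% CO2. Viability read as ATP luminescence with CellTiter-Glo after 30 min at room temperature.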

In test [14] the target is Cellular tumor antigen p53 (Homo sapiens) (UniProt P04637). Description: TOX21_p53_BLA_p3_ratio: Tox21 HCT-116 p53 Agonism Beta-lactamase Assay, Ratio, Phase 3 (AID 2283596; active = hit-call score of the fitted dose curve at least 0.9, where 1 is the maximum). The method, boiled down: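 HCT116 p53-bla cells (4000/well) given compound in DMSO (217-fold dilution) after 5 h, incubated 16 h at 37C. CCF4-AM substrate 2 h at room temperature; 460/530 nm emission ratio, gain fitted against DMSO.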

The nature of test [15]: TOX21_p53_BLA_p4_viability: Viability Assessment in the Tox21 HCT-116 p53 Agonism Beta-lactamase Assay, Phase 4 (AID 2283597; active = hit-call score of the fitted dose curve at least 0.9, where 1 is the maximum;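 also: hits lower the luminescence signal meaning cytotoxicity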). Summed up: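 HCT116 p53-bla cells (4000/well) rested 5 h at 37C, then received compounds in DMSO (217-fold dilution) for 16 h at 37C, 5% CO2. CellTiter-Glo was added after the CCF4-AM read, and luminescence was read after 30 min at room temperature.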

Test [16] concerns the target Cellular tumor antigen p53 (Homo sapiens) (UniProt P04637). Description: TOX21_p53_BLA_p5_ratio: Tox21 HCT-116 p53 Agonism Beta-lactamase Assay, Ratio, Phase 5 (AID 2283599; active = hit-call score of the fitted dose curve at least 0.9, where 1 is the maximum). The method, boiled down:
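HCT-116 p53-bla cells (4000/well) plated 5 h, dosed with compound (217-fold DMSO dilution) for 16 h at 37 C; CCF4-AM substrate 2 h at room temperature. Activity is the 460/530 nm emission ratio (405 nm excitation), fitted in gain-of-signal direction versus DMSO.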

Test [17] in a line: TOX21_p53_BLA_p5_viability: Viability Assessment in the Tox21 HCT-116 p53 Agonism Beta-lactamase Assay, Phase 5 (AID 2283600; active = hit-call score of the fitted dose curve at least 0.9, where 1 is the maximum). The method, boiled down:
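Cells were plated at 4000/well, rested 5 h at 37C, then given compounds in DMSO (217-fold dilution) for 16 h at 37C, 5% CO2. Following the CCF4-AM beta-lactamase read, CellTiter-Glo was added and luminescence was read after 30 min at room temperature.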

In test [18] the target is Cellular tumor antigen p53 (Homo sapiens) (UniProt P04637). Description: TOX21_p53_BLA_p4_ratio: Tox21 HCT-116 p53 Agonism Beta-lactamase Assay, Ratio, Phase 4 (AID 2283601; active = hit-call score of the fitted dose curve at least 0.9, where 1 is the maximum). Summed up: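 HCT-116 p53 beta-lactamase reporter cells (4000/well) preincubated 5 h, then compound (217-fold dilution of DMSO stock) for 16 h at 37C. CCF4-AM substrate added 2 h at room temperature; 460/530 nm emission ratio fitted upward versus DMSO.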

Records with an inconclusive call do not appear. Activity calls are given as the source filed them. The calls were made as follows, unless noted: active = hit-call score of the fitted dose curve at least 0.9, where 1 is the maximum; inactive = score below 0.9.

What is called AC50 is the concentration giving half of the maximal activity seen.

Sequence of Cellular tumor antigen p53 (Homo sapiens) (P04637 whole entry, looked up): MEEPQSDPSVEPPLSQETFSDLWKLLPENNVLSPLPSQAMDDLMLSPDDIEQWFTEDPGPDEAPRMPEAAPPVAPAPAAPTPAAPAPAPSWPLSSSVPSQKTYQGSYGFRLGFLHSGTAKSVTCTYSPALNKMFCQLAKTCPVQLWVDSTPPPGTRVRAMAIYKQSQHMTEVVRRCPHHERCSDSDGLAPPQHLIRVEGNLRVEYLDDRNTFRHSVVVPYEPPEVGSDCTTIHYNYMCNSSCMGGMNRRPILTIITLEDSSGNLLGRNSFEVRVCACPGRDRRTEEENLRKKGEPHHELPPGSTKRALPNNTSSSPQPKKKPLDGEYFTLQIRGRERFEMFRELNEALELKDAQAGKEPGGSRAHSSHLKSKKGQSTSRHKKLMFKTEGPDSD

As for `CC(C)(C)C(O)/C(=C\c1ccc(Cl)cc1Cl)n1cncn1` (stereo not given), the AC50 was 69 µM (active) in [1]; 35.2 µM (active) in [2]; 69.2 µM (active) with TIMP1, TIMP1 (gene 7076); 69.2 µM (active) in test [8]; 72.9 µM (active) in test [10]; 56.3 µM (active) in test [11]. In addition, in [15], the AC50 was 51.8 µM (active). For the same molecule, the molecule was called inactive in test [3], in [4], in test [5], in test [6], in test [7] and in test [9]. The result in [12], in test [13], in test [14], in test [16], in test [17] and in test [18] was inactive.
In the case of `COP(=S)(OC)Oc1ccc([N+](=O)[O-])cc1`, the outcome is “inactive” in test [1]; “inactive” in test [2]; “inactive” in test [3]; “inactive” in test [4]; “inactive” with TIMP1, TIMP1 (gene 7076); “inactive” in test [5]. In addition, the outcome in [6], in test [7], in test [8], in [9], in test [10] and in test [11] was inactive. In addition, the result in test [12], in test [13], in [14], in test [15], in [16] and in [18] was inactive.
With `CC1(c2ccc(Oc3ccccc3)cc2)OC(=O)N(Nc2ccccc2)C1=O` (stereo not given), the AC50 is 30.6 µM (active) in test [1]; 32.5 µM (active) in test [2]; 8.82 µM (active) in test [3]; 24.1 µM (active) in test [6]; 12.9 µM (active) in test [7]; 50.2 µM (active) in test [10]. Further, the half-maximal activity concentration (AC50) in [12] was 16.9 µM (active); in [15], 19.5 µM (active); in test [16], 46.4 µM (active); in test [18], 51.2 µM (active). The outcome is “inactive” in [4]; “inactive” with TIMP1, TIMP1 (gene 7076); “inactive” in test [5]; “inactive” in test [8]; “inactive” in test [9]; “inactive” in [13]. In addition, the outcome in [14] and in test [17] was inactive.
